A549 tox: kills or reduces viability of A549 cells in Nrf2 counter-screen | A549 ARE-Fluc cells, CellTiter-Fluor viability, 18-24 h | Potency, µM (highest dose often 46 µM), for inactives: top-dose activity change, negative = cytotoxicity, hits mostly inhibitors | actives 0.16% (n = 390,000) | AID 504648; also: % is scaled to controls: 0 for no effect and ±100 for the full control effect
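Cytotoxicity counterscreen: CellTiter-Fluor fluorescence was measured in A549 ARE_Fluc cells after 18-24 h of compound exposure in a concentration series. The subsequent BugLite luminescent read reports ARE-luciferase activity.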
ELG1 repair inh: ELG1-dependent DNA repair inhibition. actives 2.3% (n = 330,000). Potency, µM (highest dose often 46.1 µM), for the others: at the top dose activity change, negative = inhibition, hits mostly inhibitors. HEK293T ELG1-luciferase reporter, luminescence, 16 h; DNA damage induced by 5-fluorouridine; also: % is scaled to controls: 0 for no effect and ±100 for the full control effect; nearly all actives have a fitted effect of over 55% in size
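DMSO vehicle served as the neutral condition. Each well held 2,000 cells given 5-fluorouridine plus compound; after 16 hr at 37 °C/5% CO2, ONE-Glo was added and luciferase measured 30 min later.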
Nrf2 ARE act: Nrf2 pathway activation; AREc32 ARE-luciferase reporter (MCF7-derived line), luminescence, 24 h; Potency, µM (series often up to 46.1 µM), without a hit: at the highest dose activation, most hits filed as activators; actives 0.31% (n = 410,000); also: % of control where 0% means no effect; nearly all actives have a fitted effect of over 65% in size
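Luminescent ARE reporter assay in AREc32_Fluc cells: overnight plating at 37 deg C, 24 hr compound incubation, Steady-Glo added, 30 min RT before reading.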
Nrf2 block: Nrf2 pathway inhibition; A549 ARE-Fluc reporter, luciferase luminescence, 18-24 h; Potency, µM (highest dose often 46 µM), for inactives: at the highest dose activity change, negative = inhibition, most hits filed as inhibitors; actives 2.1% (n = 360,000); also: % is scaled to controls: 0 for no effect and ±100 for the full control effect; nearly all actives have a fitted effect of over 60% in size
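A549 ARE_Fluc cells, 5000/well, 5% FBS OPTI-MEM; compounds in dose-response, 18-24 h at 37 °C/5% CO2; CellTiter-Fluor viability read (Ex 405/Em 525), then BugLite luciferase luminescence = Nrf2 activity.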
The depositor's hits bear a star; [ ] = dose if it differs, or a comment. Rows were chosen to be rich in hits. Some 3.7% of all compounds tested hit in one or more screens of this group. Calls follow the shape of the dose curve; as a rule, active = well fitted curve in the direction sought with a large enough effect; inconclusive = small, poorly fitted or top-dose-only effect, or another doubt; inactive = no such curve, though single readings can be large; an effect the other way counts as inactive or inconclusive. Potency is read from the fitted curve at half-maximal effect.

COc1ccc(NC(=O)c2c(NC(=O)c3ccncc3)sc3c2CCC(C(C)(C)C)C3)cc1 (stereo not given) was read as A549 tox -15%, Nrf2 ARE act 1% and Nrf2 block 18µM*.
For CC1CCC(C(C)C)C(OC(=O)Cn2nnc3c(cnn3-c3ccccc3)c2=O)C1 (stereo not given) the results were A549 tox 3%, ELG1 repair inh 16µM*, Nrf2 ARE act -1% and Nrf2 block 1%.
For Cn1c(=O)n(C)c2cc([N+](=O)[O-])c(N3CCN(S(=O)(=O)c4ccc5ccccc5c4)CC3)cc21 the results were A549 tox -6%, ELG1 repair inh -15%, Nrf2 ARE act 0% and Nrf2 block 5.8µM*.
`CCN(CC)c1ccc(/C=N/NC(=O)c2cccc(S(=O)(=O)Nc3ccccc3OC)c2)cc1` gave A549 tox 0%, ELG1 repair inh 9%, Nrf2 ARE act 0% and Nrf2 block -20%.
`Cc1ccc(N=Cc2c(O)n(-c3nccs3)c(=O)c3ccccc23)cc1` gave A549 tox inconclusive, ELG1 repair inh 18µM*, Nrf2 ARE act -1% and Nrf2 block -19%.
`COc1ccc2nc(NC(=O)C3CC(=O)N(c4ccc5c(c4)OCCO5)C3)sc2c1` (stereo not given) gave A549 tox 0%, ELG1 repair inh inconclusive, Nrf2 ARE act 2% and Nrf2 block inconclusive.
`COc1ccc(-c2csc(N(CCCN3CCOCC3)C(=O)c3ccco3)n2)cc1` gave A549 tox 8%, ELG1 repair inh 16µM*, Nrf2 ARE act 2% and Nrf2 block inconclusive.
`COc1ccc(-c2ccc3ncnc(NCC4CCCO4)c3c2)cc1OC` (stereo not given) gave A549 tox -13% and Nrf2 block inconclusive.
Cc1cccc(NCc2ccc(O)c3ncccc23)c1C was read as A549 tox -2%, ELG1 repair inh 8%, Nrf2 ARE act 4% and Nrf2 block -7%.
N#Cc1cc([N+](=O)[O-])ccc1NC(=O)COC(=O)C1CC2CCCC(C1)C2=O (stereo not given) was read as A549 tox 1%, ELG1 repair inh 9.2µM*, Nrf2 ARE act 0% and Nrf2 block 3%.
COc1ccccc1NS(=O)(=O)c1cc(NC(=O)c2ccc(NC(C)=O)cc2)ccc1N1CCOCC1 was read as A549 tox 1%, Nrf2 ARE act 4% and Nrf2 block -11%.
Screening COC(=O)c1ccc(-c2ccc(C3C4C=CCC(C)C4C(=O)N3Cc3ccccc3)c(F)c2)cc1 (stereo not given) returned A549 tox -13% and Nrf2 block 10µM*.
For Cc1ccc(C(=O)NC(=S)NNC(=O)c2ccccc2)cc1 the results were A549 tox -17%, ELG1 repair inh -9%, Nrf2 ARE act 0% and Nrf2 block inconclusive.
`O=C(N/N=C/c1cc(Br)cc(Br)c1O)c1ccncc1` gave A549 tox 1%, ELG1 repair inh inconclusive, Nrf2 ARE act 4% and Nrf2 block inconclusive.
Screening COc1ccc(-c2ccc(C(C)=O)cc2)cc1[C@H]1[C@@H]2C=CCC[C@@]2(C)C(=O)N1Cc1ccccc1 returned A549 tox -14%, ELG1 repair inh 21µM*, Nrf2 ARE act 3% and Nrf2 block 21µM*.
`CSCC[C@H](NC(=O)N1CCn2c1nc1ccccc12)C(=O)NCc1ccccc1` gave A549 tox -7%, ELG1 repair inh -13%, Nrf2 ARE act 3% and Nrf2 block 17%.
`Cn1c2cc(C#N)sc2c2cnn(Cc3ccccc3F)c(=O)c21` gave A549 tox -4% and Nrf2 block 13%.
CCNC(=S)Nc1ccc(S(=O)(=O)Nc2cc(C)nc(C)n2)cc1 was read as A549 tox -9%, ELG1 repair inh -3%, Nrf2 ARE act 0% and Nrf2 block -7%.
COc1ccc(Br)cc1C(=O)Nc1cccc(NC(=O)c2ccco2)c1 was read as A549 tox 11%, ELG1 repair inh 21µM*, Nrf2 ARE act 0% and Nrf2 block inconclusive.
`CN(C(=O)c1cccs1)c1ccc(OCC(=O)N2CCC(C(N)=O)CC2)cc1` gave A549 tox 0%, ELG1 repair inh 15µM*, Nrf2 ARE act 0% and Nrf2 block -16%.
Screening COc1ccccc1C(=O)Nc1nc(-c2ccc3c(c2)OCCO3)cs1 returned A549 tox -4%, ELG1 repair inh 4%, Nrf2 ARE act 5% and Nrf2 block 23µM*.
CC(CNC(=O)[C@@H](Cc1ccccc1)NC(=O)CC[C@H]1O[C@@H](n2ccc(=O)[nH]c2=O)[C@H](O)[C@@H]1O)c1ccccc1 (stereo not given in full) was read as Nrf2 ARE act 0%.
`CCCc1nc2sc3ccccc3c(=O)c2c(=O)n1Cc1ccc(OC)cc1` gave A549 tox -3%, ELG1 repair inh 23µM*, Nrf2 ARE act 1% and Nrf2 block inconclusive.
`C=CCc1ccccc1OCCSc1nc(-c2cccs2)nc2cc(=O)[nH]n12` gave A549 tox 0%, Nrf2 ARE act 4% and Nrf2 block 22%.
For COCCCNC(=O)/C=C1\Sc2ccccc2N(Cc2ccccc2F)C1=O the results were A549 tox 5%, ELG1 repair inh 10%, Nrf2 ARE act 11µM* and Nrf2 block 3%.
For NS(=O)(=O)c1cccc(NC(=O)COc2ccc([N+](=O)[O-])cc2)c1 the results were A549 tox 2%, ELG1 repair inh inconclusive, Nrf2 ARE act -1%[9.22 µM] and Nrf2 block inconclusive.
`O=C(Cn1cnc2onc(-c3ccc(F)cc3)c2c1=O)Nc1ccc(F)c(Cl)c1` gave A549 tox -26%, Nrf2 ARE act -1% and Nrf2 block inconclusive.
For Cc1ccc(S(=O)(=O)N2CCOCC2)cc1C(=O)Nc1ccc(-c2cn3ccsc3n2)cc1 the results were A549 tox -1%, ELG1 repair inh 18µM*, Nrf2 ARE act 0% and Nrf2 block inconclusive.
`O=C(NCCc1nccs1)C1CCC(=O)N(CCc2ccc(Cl)cc2)C1` (stereo not given) gave A549 tox -8%, ELG1 repair inh -11%, Nrf2 ARE act 0% and Nrf2 block 8%.
Screening c1ccc(-c2nnc3ccc(N4CCCC4)nn23)cc1 returned A549 tox 5%, ELG1 repair inh 22%, Nrf2 ARE act 1% and Nrf2 block inconclusive.
For Cc1ccc(C)c(N2CCN(C(=O)C3CCN(c4nnc(N5CCCC5=O)s4)CC3)CC2)c1 the results were A549 tox -1%, ELG1 repair inh 15µM*, Nrf2 ARE act 1% and Nrf2 block inconclusive.
CCCC1O[C@@H]2C[C@H]3[C@@H]4CCC5=CC(=O)C=C[C@]5(C)[C@H]4[C@@H](O)C[C@]3(C)[C@]2(C(=O)CO)O1 (stereo not given in full) was read as A549 tox -16%, ELG1 repair inh 7%, Nrf2 ARE act 0% and Nrf2 block inconclusive.
`O=C(COC(=O)/C=C/c1ccc(F)cc1)NCC1CCCO1` (stereo not given) gave A549 tox 2%, ELG1 repair inh 0%, Nrf2 ARE act 0% and Nrf2 block -8%.

Screening results from PubChem.
